Laboratory results taken from PubChem BioAssay (Tox21).
Results filed as inconclusive are left out. A call without a number means that no potency is given here. Activity calls are given as the source filed them. The call rests on the fitted dose curve; in most records, active means well fitted cell-killing curve with a large enough effect in the repeat runs; inconclusive means weak or mixed curves, or effect the other way; inactive means flat fitted curve, though single readings scatter.

assay: cAMP Responsive Elements (CRE) small molecule agonists, cell-based qHTS assay: qHTS cell viability counter screen (AID 2060914); details: CRE-bla HEK293T viability, CellTiter-Glo luminescence, 5 h; series mostly up to 92.4 µM; further: nearly all actives have a fitted effect of over 50% in size
Outline: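 HEK 293T CRE-bla; DMEM + 10% dialyzed FBS, 25 mM HEPES; 18 h pre-incubation; compound 3 h, 37 °C/5% CO2; CellTiter-Glo added after reporter read; luminescence after 30 min RT.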
Potency means the concentration at half of the fitted maximal effect.

Row | SMILES | Potency
1 | CC(C)NC[C@@H](O)COc1cccc2ccccc12 | inactive
2 | CC1=NN(c2cc(Cl)c(S(=O)(=O)O)cc2Cl)C(=O)C1N=Nc1ccc(S(=O)(=O)O)cc1 (stereo not given) | 2.43 µM (active)
3 | CC(=O)OC(C)OC(=O)C(C)c1ccc(-c2ccccc2)c(F)c1 (stereo not given) | inactive
4 | CN(CCCN1c2ccccc2CCc2ccccc21)CC(=O)c1ccc(Cl)cc1 | inactive
5 | O=C(O)c1cc(C(=O)O)c(C(=O)O)cc1C(=O)O | inactive
6 | Cc1ccc2c(Cl)cc(Cl)c(O)c2n1 | inactive
7 | Nc1nc2c(ncn2COC(CO)CO)c(=O)[nH]1 | inactive
8 | CCCCCCCCC/C=C/CC1CC(=O)OC1=O (stereo not given) | inactive
9 | C=C(C)C1CC=C(C)C(O)C1 (stereo not given) | inactive
10 | CC1(C)C(=O)N(CO)C(=O)N1CO | inactive
11 | Cc1ccncc1 | inactive
12 | CC[C@H]1CC[C@H](NCc2cc3c(cc2OC)[C@H]2C[C@H]2C(=O)N3C)[C@H](c2ccccc2)N1 | inactive
13 | Nc1ccc(NC(=O)c2ccc(N)cc2)cc1 | inactive
14 | O=c1c2ccccc2nnn1CCl | inactive
15 | CCC(C)(C)c1cc(O)c(C(C)(C)CC)cc1O | inactive
16 | CCOC(=O)N1CCC(n2c(=O)[nH]c3cc(Cl)ccc32)CC1 | inactive
17 | CCOC(=O)CN1CCCC1=O | inactive
18 | O=C(O)C(O)[C@H](O)[C@@H](O)[C@H](O)[C@H](O)CO (stereo not given in full) | inactive
19 | CCCCC/C(C=O)=C\c1ccccc1 | inactive
20 | Nc1cccc2c(=O)[nH][nH]c(=O)c12 | inactive

Row | SMILES | Potency
21 | CN(C[C@@H](CC[N+]12CCC(C3CCCCC3)(CC1)CC2)c1ccc(Cl)c(Cl)c1)C(=O)c1cc(C(F)(F)F)cc(C(F)(F)F)c1 | inactive
22 | C[C@@H](O)C(=O)O | inactive
23 | CCCCCCCCCCCCCCCCCC(=O)OCC(CC)CCCC (stereo not given) | inactive
24 | O=S(=O)(O)c1cccc(S(=O)(=O)O)c1 | inactive
25 | Nc1cc(Cl)cc(S(=O)(=O)O)c1O | inactive
26 | C#Cc1cccc(Nc2ncnc3cc(OCCOC)c(OCCOC)cc23)c1 | inactive
27 | O=c1cc(-c2ccccc2)oc2ccccc12 | inactive
28 | O=C(NCCN1CCOCC1)c1ccc(Cl)cc1 | inactive
29 | CCCCCC(=O)O | inactive
30 | CS(=O)(=O)c1ccc(Cl)cc1 | inactive
31 | O=C(c1ccc(O)cc1)c1ccc(O)c(O)c1O | inactive
32 | COC(=O)C1=C(C)NC(C)=C(C(=O)OCC(C)C)C1c1ccccc1[N+](=O)[O-] (stereo not given) | inactive
33 | O=S(=O)(O)c1cc(Cl)c(Cl)cc1Cl | inactive
34 | NCCc1ccn[nH]1 | inactive
35 | Cc1cccc(Nc2ccccc2)c1 | inactive
36 | CCCCCOc1ccccc1/C(=C\SC)n1ccnc1 | inactive
37 | C[N+]1(C)CCC(OC(=O)C(O)(c2ccccc2)C2CCCC2)C1 (stereo not given) | inactive
38 | C=Cc1ccc(O)c(OC)c1 | inactive
39 | CCCCCN(CCCOC)C(=O)C(CCC(=O)O)NC(=O)c1ccc(Cl)c(Cl)c1 (stereo not given) | inactive
40 | CC/C=C\C#N | inactive
